Some test systems named below: T-47D breast; BT-549 breast; MDA-MB-435 melanoma; SW-620 colon; MCF7 breast; HCT-116 colon; HCC-2998 colon; KM12 colon.
Common to all, as to test: NCI-60 one-dose screen, 48 h (100 = growth as untreated, 0 = no growth, -100 = all killed)
Holding throughout (settings): 10 µM unless noted

The panel holds about 83,000 compounds, 20% with a hit somewhere; the sample as a whole holds those more often.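 Compound tested at a single concentration for 48 hours in 96-well plates; a percent growth value below 10 was scored as active.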 Values without a mark were called inactive. Activity calls are given as the source filed them.

For `CCOC(=O)c1cc2c(n1C)-c1nc(NC(C)=O)sc1CCC2`, the growth with T-47D breast was 51.8%; with BT-549 breast, 71.8%; in the assay with MDA-MB-435 melanoma, 98.5%; with SW-620 colon it was 93.3%; in the assay on MCF7 breast, 61.6%; in the assay with HCT-116 colon, 75.4%. Also, the growth with HCC-2998 colon was 113%; in the assay with KM12 colon, 87.7%.
For the molecule `CS(=O)(=O)Nc1cc(-c2ccc3ncnc(Nc4ccc5c(cnn5Cc5ccc(F)cc5)c4)c3c2)cnc1Cl`, the growth in the assay with T-47D breast is 5.06% (active); in the assay with BT-549 breast, 9.27% (active); with MDA-MB-435 melanoma it was 45.3%; in the assay on SW-620 colon it was 43.1%; with MCF7 breast, 14.4%; in the assay with HCT-116 colon, 57%. Further, the growth was 59.1% in the assay with HCC-2998 colon and 71.8% in the assay on KM12 colon.
Take `O=C(Nn1c2c(sc1=NC1CC1)C(=O)c1ccccc1C2=O)c1cc2ccc1CCc1ccc(cc1)CC2`: the growth in the assay on T-47D breast is 20.4%; with BT-549 breast, 37.2%; in the assay with MDA-MB-435 melanoma it was -93.2% (active); in the assay with SW-620 colon, 18.3%; with MCF7 breast, 11.5%; in the assay with HCT-116 colon, -9.1% (active). Further, in the assay on KM12 colon, the growth is 35.2%.
Turning to `CCOC(=O)c1ccc2c(c1)nc(-c1ccccc1)n2C1CCCCC1`, the growth is 66.8% in the assay with T-47D breast; 93% in the assay with BT-549 breast; 102% with MDA-MB-435 melanoma; 111% in the assay with SW-620 colon; 93.3% in the assay on MCF7 breast; 63.7% in the assay on HCT-116 colon. The growth in the assay with HCC-2998 colon was 91.6%; with KM12 colon, 95.1%.
Consider `COc1ccc(/C=C(\C#N)n2nnc3cc(F)c(F)cc32)cc1`, for which the growth is 23.1% with T-47D breast; 32.2% in the assay on BT-549 breast; -54% (active) in the assay on MDA-MB-435 melanoma; 14.9% in the assay on SW-620 colon; 22.1% in the assay on MCF7 breast; 28% in the assay on HCT-116 colon. The growth was 69.3% with HCC-2998 colon and 34% in the assay on KM12 colon.
Consider `CC1=C2[C@@H](CC1)[C@]1(C)O[C@@](C(C)C)(C[C@H]1OC(=O)[C@H](C)O)[C@H]2OC(=O)/C=C/c1ccccc1`, for which the growth in the assay on T-47D breast was 57.6%; with BT-549 breast, 15.9%; in the assay on MDA-MB-435 melanoma, 94.2%; in the assay on SW-620 colon, 95.1%; with MCF7 breast, 81.6%; with HCT-116 colon it was 74.2%. In the assay on KM12 colon, the growth is 93.9%.
For `CCOC(=O)c1cc2c(n1Cc1cc(OC)c(OC)c(OC)c1)-c1nc(N)sc1CCC2`, the growth with T-47D breast is 43.3%; in the assay with BT-549 breast, 51.2%; in the assay on MDA-MB-435 melanoma, -38.7% (active); in the assay with SW-620 colon, 43.4%; in the assay on MCF7 breast, 27.6%; in the assay with HCT-116 colon, 34.1%. In addition, the growth was 73.1% in the assay with HCC-2998 colon and 30.8% with KM12 colon.
Regarding `CSc1oc(C)nc1[P+](c1ccccc1)(c1ccccc1)c1ccccc1`, the growth in the assay with T-47D breast is 8.57% (active); in the assay with BT-549 breast, 43.4%; in the assay on MDA-MB-435 melanoma it was 41%; with SW-620 colon it was 65.1%; with MCF7 breast, 23.5%; in the assay with HCT-116 colon it was 33.4%. Moreover, the growth with KM12 colon is 23%.
Regarding `COc1ccc(/C=C/C(=O)c2cc3c(N)c(C(=O)Nc4cccc5ccccc45)sc3nc2C)cc1`, the growth with T-47D breast was 66.4%; in the assay on BT-549 breast, 87.5%; in the assay on MDA-MB-435 melanoma, -18.8% (active); in the assay on SW-620 colon it was 24.8%; with MCF7 breast, 13.5%; in the assay on HCT-116 colon, 86.6%. The growth in the assay on HCC-2998 colon was 94.9%; in the assay with KM12 colon, 74.4%.
Consider `COC(=O)/C=C1/SC(=Nc2ccc(C(F)(F)F)cc2)N(CCc2c[nH]c3ccc(O)cc23)C1=O`, for which the growth in the assay on T-47D breast is 17.3%; in the assay with BT-549 breast, -32.7% (active); with MDA-MB-435 melanoma, 24%; in the assay on SW-620 colon, 3.9% (active); with MCF7 breast it was 12.5%; in the assay with HCT-116 colon, -71.9% (active). The growth in the assay with HCC-2998 colon was -61.4% (active); with KM12 colon, 18.3%.
Consider `CCCNC(=O)Nc1ccc2cc3ccc(NC(=O)NCCC)cc3nc2c1`, for which the growth with T-47D breast is 46.6%; in the assay with BT-549 breast it was 82.1%; in the assay with MDA-MB-435 melanoma it was 77.4%; with SW-620 colon, 92%; with MCF7 breast, 62.6%; with HCT-116 colon, 76.3%. The growth in the assay on KM12 colon was 70.9%.
`C=C1C(=O)O[C@H]2[C@H]1CC/C(COC(=O)NCc1ccc(Cn3c(=O)sn(CCCCC)c3=O)cc1)=C\CC[C@@]1(C)O[C@@H]21`: the growth in the assay on T-47D breast was 0.543% (active); with BT-549 breast, 42.5%; with MDA-MB-435 melanoma, 25.7%; with SW-620 colon, -61.1% (active); in the assay with MCF7 breast, 6.29% (active); with HCT-116 colon it was -12.3% (active). Besides, the growth is 94.6% in the assay with HCC-2998 colon and 95.9% in the assay on KM12 colon.
On to `O=C(OC(CO)C(=O)NC12CC3CC(CC(C3)C1)C2)c1ccc(Cl)cc1` (stereo not drawn), for which the growth was 92.8% in the assay on T-47D breast; 106% with BT-549 breast; 94.6% in the assay with MDA-MB-435 melanoma; 101% in the assay with SW-620 colon; 91.8% in the assay on MCF7 breast; 90.9% in the assay with HCT-116 colon. The growth in the assay with HCC-2998 colon was 113%; with KM12 colon, 111%.
As to `O=C(Nc1nc2cc(C(=O)N3CCN(C(c4ccccc4)c4ccccc4)CC3)ccc2o1)c1ccc(NC2CCCCC2)c([N+](=O)[O-])c1`, the growth with T-47D breast is 44.3%; in the assay with BT-549 breast, 83.4%; in the assay with MDA-MB-435 melanoma it was 64.9%; in the assay with SW-620 colon, 44.3%; in the assay on MCF7 breast, 50.2%; in the assay with HCT-116 colon it was 40.9%. Also, the values for the growth with HCC-2998 colon and in the assay with KM12 colon were 62.2% and 51.4%, respectively.

For the origin of these results see PubChem BioAssay (NCI).
